Many of the other results were omitted from the sample, so hits are more common in it than they were.
Pf Dd2 growth: qHTS Primary assay for Inhibitors of Plasmodium falciparum Dd2 growth in vitro; P. falciparum Dd2 growth, SYBR Green, 72 h; Potency, µM (highest dose often 28.9 µM), for the others: at the top dose activity, negative = inhibition, hits mostly inhibitors; actives 4.3% (n = 120,000); active means well fitted inhibition curve with a large enough effect;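 further: plate controls were DMSO vehicle for no effect and reference drug for full effect; nearly all actives have a fitted effect of over 65% in size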
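Readout: SYBR Green fluorescence, 485 nm excitation, 535 nm emission, after ~16 h lysis at 37C. Before that, Dd2-infected red cells (2.5% hematocrit) grew 72 h with compound, 29 uM top final concentration.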
Starred values were filed as active, the others as inactive; i = inactive; [ ] = remark or other dose. Potency means the concentration at half of the fitted maximal effect.

SMILES | Pf Dd2 growth
c1ccc(-c2nc(-c3cnccn3)no2)c(OC2CCNC2)c1 (stereo not drawn) | i
Cc1nc(-c2ccc(N(C)C)cc2)cc([C@H]2CN3CC[C@H]2C[C@@H]3COC(=O)NC(C)C)n1 | -4.0%
CCN(CC)C[C@H]1CN2CC[C@H]1C[C@@H]2CNS(=O)(=O)c1ccc(Cl)cc1 | -15.4%[44.1 µM]
COc1ccc(-c2cc([C@H]3CN4CC[C@H]3C[C@@H]4CNC(=O)Nc3ccccc3)n(C)n2)cc1OC | 5.62µM*
CCCNC(=O)C1c2ccccc2C(=O)N(C2CCCCC2)C12CCCCC2 (stereo not drawn) | i
O=C(Cc1cccc(Cl)c1)N1CCCC(c2nn(-c3ccccc3)c(=O)[nH]2)C1 (stereo not drawn) | i
CCCS(=O)(=O)NC[C@H]1C[C@@H]2CCN1C[C@@H]2c1cc(-c2ccc(OC)c(OC)c2)nc(C)n1 | i
CSc1ccc(/C=C/c2nc3ccccc3n2S(=O)(=O)c2ccc(F)c(C)c2)cc1 | i
Cc1nc2c(c(-c3ccc(Cl)cc3)n1)CCN(C(=O)Cc1ccc(F)cc1)CC2 | -22.6%
OCCOCCn1cnc(-c2ccccc2)c1COCc1ccccc1 | -1.0%
O=C(C1CCCC1)N1CC2(CCCCN2C2COC2)Cc2ccccc21 (stereo not drawn) | 21.4%
CC(C)(C)c1cn(C[C@H]2CC3CCN2C[C@@H]3C(=O)Nc2nccs2)nn1 (stereo partly drawn) | i
O=C(O)C1CNCCN(Cc2ccc(-c3nn[nH]n3)cc2)C1 (stereo not drawn) | -3.5%
COc1ccc(NC(=O)C2CCN(C(=O)c3ncn4c3COC(c3ccccc3)C4)CC2)cc1 (stereo not drawn) | i
Cc1ccsc1C(=O)N1CC(c2nnc(-c3ccncc3)o2)C2(CCOCC2)C1 (stereo not drawn) | -24.4%
Cc1cn2nc(C(=O)Nc3cccc(F)c3C)cc2c(N(C)Cc2ccccc2)n1 | -3.2%
COc1cc(Cl)ccc1OCc1nnc(C(=O)N2CCC[C@@H]2c2cccc(F)c2)n1-c1ccccc1 | -8.4%
O=C1NCCN(C(=O)Cn2ncc3ccccc3c2=O)C1Cc1cnc[nH]1 (stereo not drawn) | 0.1%
CCN1C(=O)CCN(C(C)=O)CC12CCOCC2 | 10.7%
CC(C)c1noc(CC2CCN(C(=O)c3ccc(F)cc3)CC2)n1 | 17.1%
O=C(c1ccccc1)N1CCN(c2nc3ncccc3o2)CC1 | i
COc1ccc2cc1Nc1ccc(cc1)C[C@H](NCc1ccc(O)cc1)C(=O)N(C)[C@H](C(=O)NCCOc1ccccc1)C2 | 2.51µM*
CC(C)(C)C(=O)NC1CCN(c2cn[nH]c(=O)c2)CC1 | -6.3%
CC(=O)Nc1cccc(C(=O)NCCn2ccn3nc(-c4ccc(F)cc4)cc3c2=O)c1 | -1.2%
C=CCn1cc(CN2CCOC(Cc3cccc(OC)c3)C2)c(C)n1 (stereo not drawn) | -24.1%
SMILES | Pf Dd2 growth
NCC(=O)N1Cc2ccccc2CC12CCCN(C(=O)c1ccccc1)C2 (stereo not drawn) | 8.91µM*
CCOC(=O)c1cc(-c2ccccc2)n(CCC(=O)Nc2ccc(C)cc2Cl)c1C | -47.1%
Cc1cccc(C)c1NC(=O)c1cccc(CN2CCCC2C)c1 (stereo not drawn) | 10µM*
CC(=O)N1Cc2ccccc2CC2(CCCN2Cc2ccccc2)C1 (stereo not drawn) | -7.7%
Cc1ccc(CNC(=O)C2N(C(C)C)C(=O)C23CCCC3)o1 (stereo not drawn) | 5.6%
O=C(NCc1cnccn1)C1CCCN(c2cnn(Cc3ccccc3)c(=O)c2)C1 (stereo not drawn) | -16.0%
COc1ccc(-c2cc3nc(C)c(CCC(=O)N4CCN(c5cccc(Cl)c5)CC4)c(C)n3n2)c(OC)c1 | 10µM*
CC(C)CC(=O)N1CCc2nnc([C@@H]3C[C@@H](O)CN3C)n2CC1 | 5.5%
Cc1nc(-c2ccc(N(C)C)cc2)cc([C@H]2CN3CC[C@H]2C[C@@H]3CNC(=O)c2ccccc2)n1 | 3.16µM*
O=C(c1csc(-c2cccs2)n1)N1CCC2(CCCO2)CC1 | -13.0%
C=CCN(C)C[C@H]1CN2CC[C@H]1C[C@@H]2CNS(=O)(=O)c1ccc(C)cc1 | 11.2µM*
CC(C)(C)C(=O)N1CC[C@@H](CC(=O)O)[C@@H](CCN2CCN(c3ccc(F)cc3)CC2)C1 | -19.2%[44.1 µM]
COc1cc(=O)n2c(c1C(=O)Nc1ccc(Br)cc1F)CCCC2 | -4.9%
C=CCN1CCN(C(=O)c2nnn3cc(-c4ccccc4)[nH]c(=O)c23)CC1 | -0.6%
CN1C(=O)CC(C(=O)O)C12CCN(Cc1nc(-c3ccco3)no1)CC2 (stereo not drawn) | -5.6%
COCC(=O)N[C@H]1C[C@@H](CO)N(Cc2ccccn2)C1 | 59.0%
COc1ccc(C(CNC(=O)COc2ccc(Cl)c(C)c2)N2CCOCC2)cc1 (stereo not drawn) | 3.55µM*
COc1ccc(-c2nn(-c3ccccc3C)cc2CN(C)Cc2cn(C)nc2C)cc1F | i
CC(C)c1cc(C(=O)N2CC[C@@](O)(C3CCOCC3)[C@H](C)C2)cs1 | -13.4%
COc1cc(Cl)c(C)cc1NC(=O)CN1C(=O)NC(c2ccc(Cl)cc2)C2=C1COC2=O (stereo not drawn) | -19.0%
CC(=O)N1CCC2(CC1)CN(C(=O)C1CCN(C)CC1)Cc1ccccc1O2 | 1.5%
CNC(=O)C(C)(C)N1CCC[C@H]1C(=O)NCCc1ccccc1 | -10.8%[44.1 µM]
O=C1CC(c2noc(-c3cc(F)ccc3Cl)n2)CN1c1ccc(F)cc1 (stereo not drawn) | -7.0%
O=C(c1ccccc1)N1CCC(N(C(=O)C2CC2)C2CCOCC2)CC1 | 38.9%
Cc1nc(-c2ccccc2Br)cc([C@H]2CN3CC[C@H]2C[C@@H]3CNC(=O)c2ccc(C(C)(C)C)cc2)n1 | 3.16µM*
SMILES | Pf Dd2 growth
C#C[C@H]1CN2CC[C@H]1C[C@@H]2CNS(=O)(=O)c1ccccc1 | i
Cc1ccc(C(=O)NC[C@H]2O[C@@H](CC(=O)NC3CC3)[C@H](O)[C@@H]2O)cc1 | 3.2%[44.1 µM]
COc1cccc(-c2cc3c(ccn3CC3CCN(C)CC3)c(N3CCOCC3)n2)c1 | 6.31µM*
Cc1noc([C@@H]2CC(F)(F)CN2)n1 | 29.0%
CCC(O)c1cc2n(n1)CCN(Cc1nnc(-c3cccc(F)c3)o1)C2 (stereo not drawn) | -14.4%
O=[N+]([O-])c1cccc(-c2noc([C@@H]3C[C@@H](O)CN3CC3CCCCC3)n2)c1 | i
Cc1nn(CC(=O)NCCN2CCOC2=O)c(=O)n1CCc1ccccc1 | -5.0%
Cc1cnc(CC2CCN(C(=O)NC(C)(C)C)CC2)n1Cc1ccc(F)cc1 | i
O=C1NCc2ccccc2CC12CCCN(Cc1ccc(F)cc1)C2 (stereo not drawn) | -24.6%
O=C(Cn1nc2c(cc1=O)CCCC2)NCc1nnc2ccccn12 | -23.8%
CC(C)S(=O)(=O)N1CCC(N(Cc2cccnc2)C2CCOCC2)CC1 | 15.8%
COc1ccc(-c2[nH]nc3ncc(-c4ccccc4F)nc23)c(C)c1 | i
CC(=O)NC[C@@H]1C=C(C)[C@H](CC(=O)N(C)Cc2ccccc2)C[C@H]1C(C)C | i
Cc1ccc(OCCSc2nnc(-c3cccs3)o2)cc1Cl | 79.8%
CCOC(=O)C1CCN(C(=O)C2CCN(C3=NS(=O)(=O)C(c4ccc(C)c(C)c4)=C3C)CC2)CC1 | 3.98µM*
Cc1cccc(-n2cc(CN3CC[C@H](CO)[C@@H](O)C3)cn2)c1 | -23.3%
O=C1CN=C(c2ccccc2)c2cc(Cl)ccc2N1Cc1ccc(Cl)cc1 | 8.91µM*
CC(C)(C)c1ccc(C(=O)N2C[C@@H](C(=O)O)[C@H](c3cccc(F)c3)C2)cc1 | -15.7%
CN(Cc1ccccc1)Cc1cn([C@H]2CO[C@H]3[C@@H]2OC[C@@H]3NCC2CCCCC2)nn1 | -30.0%[44.1 µM]
